Consider 21 compounds from PubChem BioAssay (EPA / NIEHS).

“And” between values parts separate entries of the source, which are not always exact repeats. Equal values may be shown once. Results filed as inconclusive are left out. The source made the active and inactive calls. How the source made its calls, unless noted: active means hit-call score of the fitted dose curve at least 0.9, where 1 is the maximum; inconclusive means response in the unintended direction; inactive means score below 0.9.

The target of assay [1] is human Retinoic Acid Receptor gamma (RARg), RARG (gene 5916) (UniProt P13631). The assay is described as follows: ATG_RARg_TRANS: Attagene TRANS-FACTORIAL HepG2 Assay for human Retinoic Acid Receptor gamma (RARg) (AID 2283009). In a few lines:
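HepG2 transiently transfected with GAL4-UAS reporter units and chimeric NR-Gal4 constructs; 24 h compound exposure. Reporter mRNA quantified by RT-PCR, FAM labeling, HpaI digestion and capillary electrophoresis; gain-of-signal versus DMSO.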

Assay [2] deals with Retinoic acid receptor RXR-alpha (Homo sapiens) (UniProt P19793). The assay is described as follows: ATG_RXRa_TRANS: Attagene TRANS-FACTORIAL HepG2 Assay for human Retinoid X Receptor alpha (RXRa) (AID 2283012). In a few lines: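 HepG2 cells transiently transfected with GAL4-UAS reporter units and chimeric RXRa-Gal4 protein, treated 24 h. Reporter mRNA measured by RT-PCR, fluorescent labelling, HpaI digestion and capillary electrophoresis. Induction fitted against DMSO.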
Sequence of Retinoic acid receptor RXR-alpha (Homo sapiens) (P19793 whole entry, looked up, the tested form may be a part): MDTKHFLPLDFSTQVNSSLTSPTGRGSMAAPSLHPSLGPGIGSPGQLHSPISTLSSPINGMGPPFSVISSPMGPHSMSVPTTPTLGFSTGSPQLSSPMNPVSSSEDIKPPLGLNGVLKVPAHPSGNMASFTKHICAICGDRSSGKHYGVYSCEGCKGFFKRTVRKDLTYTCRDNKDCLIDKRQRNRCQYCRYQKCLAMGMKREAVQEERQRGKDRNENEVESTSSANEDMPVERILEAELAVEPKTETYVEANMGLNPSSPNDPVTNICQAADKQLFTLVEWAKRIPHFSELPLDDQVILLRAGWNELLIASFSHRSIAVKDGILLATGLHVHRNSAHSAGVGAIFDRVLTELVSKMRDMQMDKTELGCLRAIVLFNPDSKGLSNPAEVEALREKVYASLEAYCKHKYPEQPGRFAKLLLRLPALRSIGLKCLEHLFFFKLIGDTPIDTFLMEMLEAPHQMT

Assay [3] addresses human Vitamin D Receptor (VDR), VDR (gene 7421) (UniProt P11473). The experiment in a line: ATG_VDR_TRANS: Attagene TRANS-FACTORIAL HepG2 Assay for human Vitamin D Receptor (VDR) (AID 2283022). The method, boiled down: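 RT-PCR/capillary electrophoresis read-out of reporter mRNA induction in transiently transfected HepG2; 24 h dosing; chimeric NR-Gal4 (TRANS format); gain-of-signal fit against DMSO baseline.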

Assay [4] concerns the target human RAR-related Orphan Receptor beta (RORb), RORB (gene 6096) (UniProt Q92753). The experiment in a line: ATG_RORb_TRANS: Attagene TRANS-FACTORIAL HepG2 Assay for human RAR-related Orphan Receptor beta (RORb) (AID 2283010). In a few lines:
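HepG2 cells transiently transfected with GAL4-UAS reporter units expressing chimeric NR-Gal4 protein; reporter mRNA measured 24 h after dosing by RT-PCR, 6-FAM labelling and capillary electrophoresis. Gain-of-signal fitted relative to DMSO baseline.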

In assay [5] the target is human RAR-related Orphan Receptor gamma (RORg), RORC (gene 6097) (UniProt P51449). The experiment in a line: ATG_RORg_TRANS: Attagene TRANS-FACTORIAL HepG2 Assay for human RAR-related Orphan Receptor gamma (RORg) (AID 2283011).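 On AC50: potency for induction of reporter transcripts above DMSO so activators.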 The method, boiled down: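 Transient MRTU transfection of HepG2 (TRANS format, exogenous NR-Gal4 chimera). 24 h dosing. Total RNA → oligo(dT) RT → PCR → 6-FAM labelling → HpaI cut → CE. Gain vs DMSO.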
Sequence of human RAR-related Orphan Receptor gamma (RORg), RORC (gene 6097) (P51449 whole entry, looked up, the tested form may be a part): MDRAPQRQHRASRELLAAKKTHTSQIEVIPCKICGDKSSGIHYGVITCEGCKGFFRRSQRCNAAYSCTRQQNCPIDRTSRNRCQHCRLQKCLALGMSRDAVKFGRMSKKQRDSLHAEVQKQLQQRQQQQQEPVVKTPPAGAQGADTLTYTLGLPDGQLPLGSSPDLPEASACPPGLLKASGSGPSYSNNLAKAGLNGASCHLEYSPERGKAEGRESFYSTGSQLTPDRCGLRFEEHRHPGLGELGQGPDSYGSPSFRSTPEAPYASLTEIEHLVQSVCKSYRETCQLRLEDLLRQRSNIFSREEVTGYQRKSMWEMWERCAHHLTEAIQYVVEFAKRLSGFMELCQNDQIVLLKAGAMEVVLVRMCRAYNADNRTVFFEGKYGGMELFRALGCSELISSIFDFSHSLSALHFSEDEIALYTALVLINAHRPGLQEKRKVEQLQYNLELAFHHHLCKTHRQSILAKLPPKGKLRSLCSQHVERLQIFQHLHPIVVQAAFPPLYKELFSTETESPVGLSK

Assay [6] has as its target human Retinoid X Receptor beta (RXRb), RXRB (gene 6257) (UniProt P28702). The experiment in a line: ATG_RXRb_TRANS: Attagene TRANS-FACTORIAL HepG2 Assay for human Retinoid X Receptor beta (RXRb) (AID 2283013). The method, boiled down:
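HepG2 cells were transiently transfected with multiplexed GAL4-UAS reporters and a chimeric RXRb-Gal4 construct, then exposed for 24 h. Reporter mRNA was quantified by RT-PCR, FAM labeling, HpaI digestion and capillary electrophoresis; gain of signal was scored against DMSO.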

Read-out in assay [7]: E-selectin (Homo sapiens) (UniProt P16581)
The assay is described as follows: BSK_3C_Eselectin: BioMAP Diversity Plus: 3C Assay for Eselectin Biomarker Activity (AID 2283015; active means hit-call score of the fitted dose curve at least 0.9, where 1 is the maximum; inactive means score below 0.9). The conditions noted are these: primary human endothelial cells (HUVEC); actives raise or lower the signal. The method, boiled down:
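HUVEC, 3C stimulation; compound exposure 24 h; E-selectin by ELISA; gain- or loss-of-signal fitted bidirectionally vs DMSO baseline.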

Read-out in assay [8]: Interleukin-1 alpha (IL1a), IL1A (gene 3552)
The experiment in a line: BSK_BE3C_IL1a: BioMAP Diversity Plus: BE3C Assay for Interleukin-1 alpha (IL1a) Biomarker Activity (AID 2283016; active means hit-call score of the fitted dose curve at least 0.9, where 1 is the maximum; inactive means score below 0.9). To be noted: primary human bronchial epithelial cells; actives raise or lower the signal. The method, boiled down:
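Human primary bronchial epithelial cells, 24 h chemical exposure; IL-1a quantified by ELISA, fitted bidirectionally against DMSO. Cytotoxicity assessed in parallel by SRB total-protein staining at the time of measurement.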

Read-out in assay [9]: Monocyte Chemoattractant Protein-1 (MCP1), CCL2 (gene 6347)
The experiment in a line: BSK_3C_MCP1: BioMAP Diversity Plus: 3C Assay for Monocyte Chemoattractant Protein-1 (MCP1) Biomarker Activity (AID 2283017; active means hit-call score of the fitted dose curve at least 0.9, where 1 is the maximum; inactive means score below 0.9). To be noted: primary human endothelial cells (HUVEC); actives raise or lower the signal. The method, boiled down:
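HUVEC, 3C system; 24 h chemical exposure; MCP-1 by ELISA; bidirectional curve fit vs DMSO baseline.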

Read-out in assay [10]: Monocyte Chemoattractant Protein-1 (MCP1), CCL2 (gene 6347)
The assay is described as follows: BSK_4H_MCP1: BioMAP Diversity Plus: 4H Assay for Monocyte Chemoattractant Protein-1 (MCP1) Biomarker Activity (AID 2283018; active means hit-call score of the fitted dose curve at least 0.9, where 1 is the maximum; inactive means score below 0.9). The conditions noted are these: primary human endothelial cells (HUVEC); actives raise or lower the signal. The method, boiled down: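 Human umbilical vein endothelial cells (4H system) exposed to chemicals for 24 h in 96-well format. MCP-1 measured by ELISA; bidirectional fitting against DMSO, with SRB total-protein staining in parallel cultures for cytotoxicity.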

Read-out in assay [11]: Human Leukocyte Antigen - DR isotype (HLADR), HLA-DRA (gene 3122)
The experiment in a line: BSK_3C_HLADR: BioMAP Diversity Plus: 3C Assay for Human Leukocyte Antigen - DR isotype (HLADR) Biomarker Activity (AID 2283019; active means hit-call score of the fitted dose curve at least 0.9, where 1 is the maximum; inactive means score below 0.9;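 on outcome: ELISA of cell-surface HLA-DR on HUVEC 24 h after dosing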). To be noted: primary human endothelial cells (HUVEC); actives raise or lower the signal. In a few lines: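 HUVEC, 3C stimulation, 24 h post-dose; HLA-DR by ELISA; bidirectional curve fit vs DMSO baseline; gain or loss of signal scored.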

Read-out in assay [12]: Interleukin-8 (IL8), CXCL8 (gene 3576)
The assay is described as follows: BSK_3C_IL8: BioMAP Diversity Plus: 3C Assay for Interleukin-8 (IL8) Biomarker Activity (AID 2283020; active means hit-call score of the fitted dose curve at least 0.9, where 1 is the maximum; inactive means score below 0.9). To be noted: primary human endothelial cells (HUVEC); actives raise or lower the signal. In a few lines: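 Primary human umbilical vein endothelial cells were dosed for 24 h. IL-8 was quantified by ELISA and fitted bidirectionally against DMSO. Cytotoxicity was assessed in parallel cultures by SRB staining at 560 nm.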

Read-out in assay [13]: Monokine induced gamma interferon (MIG), CXCL9 (gene 4283)
The experiment in a line: BSK_3C_MIG: BioMAP Diversity Plus: 3C Assay for Monokine induced gamma interferon (MIG) Biomarker Activity (AID 2283021; active means hit-call score of the fitted dose curve at least 0.9, where 1 is the maximum; inactive means score below 0.9;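 on AC50: MIG protein level measured by immunoassay in the treated endothelial cultures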). To be noted: primary human endothelial cells (HUVEC); actives raise or lower the signal. The method, boiled down:
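HUVEC primary endothelial cultures dosed with chemical; MIG quantified by ELISA at 24 h. Data fitted bidirectionally against DMSO control, with parallel SRB total-protein staining for cytotoxicity.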

Assay [14] is described as follows: BSK_3C_SRB: Viability Assessment in the BioMAP Diversity Plus: 3C Assay (AID 2283023; active means hit-call score of the fitted dose curve at least 0.9, where 1 is the maximum; inactive means score below 0.9;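 further: fitted both ways against DMSO so a hit may be signal rise or drop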). The conditions noted are these: primary human endothelial cells (HUVEC). The method, boiled down: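 HUVEC, 24 h post-dose; 10% TCA fix, 0.1% SRB stain, A560 nm. Bidirectional curve fit vs DMSO negative control.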
Read-out in assay [15]: Matrix Metallopeptidase 1 (MMP1), MMP1 (gene 4312)
The assay is described as follows: BSK_BE3C_MMP1: BioMAP Diversity Plus: BE3C Assay for Matrix Metallopeptidase 1 (MMP1) Biomarker Activity (AID 2283024; active means hit-call score of the fitted dose curve at least 0.9, where 1 is the maximum; inactive means score below 0.9). The conditions noted are these: primary human bronchial epithelial cells; actives raise or lower the signal. In a few lines: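 Human primary bronchial epithelial cells (BE3C system) dosed for 24 h; MMP-1 quantified by ELISA. Bidirectional fit against DMSO; cytotoxicity tracked in parallel cultures by SRB total-protein staining.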

Assay [16] can be described thus: BSK_3C_Vis: BioMAP Diversity Plus: 3C Assay for Morphology Visualization (AID 2283025; active means hit-call score of the fitted dose curve at least 0.9, where 1 is the maximum; inactive means score below 0.9;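 further: fitted both ways so gain or loss versus DMSO counts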;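 on AC50: light microscopy image of cell morphology used as background control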). To be noted: primary human endothelial cells (HUVEC). The method, boiled down:
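Human umbilical vein endothelial cell morphology was inspected by light microscopy 24 h after chemical dosing; scored bidirectionally relative to DMSO.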

Read-out in assay [17]: Pselectin, SELP (gene 6403)
The experiment in a line: BSK_4H_Pselectin: BioMAP Diversity Plus: 4H Assay for Pselectin Biomarker Activity (AID 2283026; active means hit-call score of the fitted dose curve at least 0.9, where 1 is the maximum; inactive means score below 0.9). The conditions noted are these: primary human endothelial cells (HUVEC); actives raise or lower the signal. The method, boiled down:
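Primary human umbilical vein endothelial cells were treated 24 h, and cell-surface P-selectin was then quantified by ELISA. Bidirectional fit versus DMSO; cytotoxicity checked in parallel cultures by SRB total-protein staining.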

The nature of assay [18]: BSK_4H_SRB: Viability Assessment in the BioMAP Diversity Plus: 4H Assay (AID 2283027; active means hit-call score of the fitted dose curve at least 0.9, where 1 is the maximum; inactive means score below 0.9;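 further: cells exposed to compound for 24 h before staining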;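 on AC50: curves fitted both ways versus DMSO so AC50 may be loss or gain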). To be noted: primary human endothelial cells (HUVEC). In a few lines:
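Human umbilical vein endothelial cells, 24 h after chemical dosing; total protein measured by 0.1% sulforhodamine B staining after 10% TCA fixation, read at 560 nm. Bidirectional fitting against DMSO.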

Assay [19] in a line: BSK_BE3C_SRB: Viability Assessment in the BioMAP Diversity Plus: BE3C Assay (AID 2283028; active means hit-call score of the fitted dose curve at least 0.9, where 1 is the maximum; inactive means score below 0.9;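 on AC50: fitted both ways so AC50 may mark signal gain or loss versus DMSO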). The conditions noted are these: primary human bronchial epithelial cells. In a few lines:
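Primary human bronchial epithelium; chemical dosing, 24 h; 10% TCA fix, 0.1% SRB stain, A560; bidirectional fit vs DMSO baseline.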

The target in assay [20] is human Thyroid Receptor alpha (THRa1), THRA (gene 7067) (UniProt P10827). The experiment in a line: ATG_THRa1_TRANS: Attagene TRANS-FACTORIAL HepG2 Assay for human Thyroid Receptor alpha (THRa1) (AID 2283014). The method, boiled down: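 Transient HepG2 transfection, NR-Gal4 chimera driving GAL4-UAS reporters; 24 h compound exposure; total RNA, oligo(dT) RT, PCR, fluorescent primer extension, capillary electrophoresis. Upward direction vs DMSO control.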
Sequence of human Thyroid Receptor alpha (THRa1), THRA (gene 7067) (P10827 whole entry, looked up, the tested form may be a part): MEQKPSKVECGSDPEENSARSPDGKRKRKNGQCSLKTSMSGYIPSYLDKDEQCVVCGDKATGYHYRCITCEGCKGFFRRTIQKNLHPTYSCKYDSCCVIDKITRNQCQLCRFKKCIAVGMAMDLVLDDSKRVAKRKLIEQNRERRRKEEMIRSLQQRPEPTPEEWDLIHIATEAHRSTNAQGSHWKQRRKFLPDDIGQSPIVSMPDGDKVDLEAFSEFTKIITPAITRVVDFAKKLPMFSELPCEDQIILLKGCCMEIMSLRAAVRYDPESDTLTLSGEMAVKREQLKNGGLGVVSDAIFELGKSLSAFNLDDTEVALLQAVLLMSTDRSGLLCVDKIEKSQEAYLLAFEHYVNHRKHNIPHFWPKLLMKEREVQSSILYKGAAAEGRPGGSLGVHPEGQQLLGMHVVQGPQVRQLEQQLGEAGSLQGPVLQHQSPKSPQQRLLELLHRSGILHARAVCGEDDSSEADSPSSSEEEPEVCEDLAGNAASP

Sequence of human Retinoic Acid Receptor gamma (RARg), RARG (gene 5916) (P13631 whole entry, looked up, the tested form may be a part): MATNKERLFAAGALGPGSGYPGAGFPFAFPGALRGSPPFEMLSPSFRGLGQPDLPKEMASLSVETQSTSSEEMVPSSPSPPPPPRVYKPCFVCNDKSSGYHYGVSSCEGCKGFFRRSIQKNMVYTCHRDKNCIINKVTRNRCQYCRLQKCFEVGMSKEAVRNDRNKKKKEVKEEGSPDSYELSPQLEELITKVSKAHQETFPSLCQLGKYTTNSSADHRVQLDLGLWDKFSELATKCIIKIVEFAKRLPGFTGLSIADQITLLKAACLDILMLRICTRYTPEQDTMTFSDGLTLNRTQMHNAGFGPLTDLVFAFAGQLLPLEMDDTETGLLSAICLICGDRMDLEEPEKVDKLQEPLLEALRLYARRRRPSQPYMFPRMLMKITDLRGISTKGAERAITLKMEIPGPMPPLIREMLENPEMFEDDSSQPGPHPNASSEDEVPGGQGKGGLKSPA
Sequence of human Retinoid X Receptor beta (RXRb), RXRB (gene 6257) (P28702 whole entry, looked up, the tested form may be a part): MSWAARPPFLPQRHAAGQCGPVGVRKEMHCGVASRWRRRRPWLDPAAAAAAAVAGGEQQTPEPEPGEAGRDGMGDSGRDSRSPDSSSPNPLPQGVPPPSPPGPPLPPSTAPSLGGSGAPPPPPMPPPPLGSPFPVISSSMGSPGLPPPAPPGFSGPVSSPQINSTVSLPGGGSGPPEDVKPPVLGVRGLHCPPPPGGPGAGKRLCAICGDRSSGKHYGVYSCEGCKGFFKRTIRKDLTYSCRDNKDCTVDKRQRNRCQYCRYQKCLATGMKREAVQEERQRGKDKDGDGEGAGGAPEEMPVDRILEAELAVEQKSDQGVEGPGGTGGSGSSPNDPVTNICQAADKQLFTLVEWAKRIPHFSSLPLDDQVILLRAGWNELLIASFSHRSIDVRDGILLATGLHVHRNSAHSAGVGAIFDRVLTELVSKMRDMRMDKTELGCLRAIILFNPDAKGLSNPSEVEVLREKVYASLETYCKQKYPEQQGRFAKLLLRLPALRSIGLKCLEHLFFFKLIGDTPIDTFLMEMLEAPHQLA
Sequence of human Vitamin D Receptor (VDR), VDR (gene 7421) (P11473 whole entry, looked up, the tested form may be a part): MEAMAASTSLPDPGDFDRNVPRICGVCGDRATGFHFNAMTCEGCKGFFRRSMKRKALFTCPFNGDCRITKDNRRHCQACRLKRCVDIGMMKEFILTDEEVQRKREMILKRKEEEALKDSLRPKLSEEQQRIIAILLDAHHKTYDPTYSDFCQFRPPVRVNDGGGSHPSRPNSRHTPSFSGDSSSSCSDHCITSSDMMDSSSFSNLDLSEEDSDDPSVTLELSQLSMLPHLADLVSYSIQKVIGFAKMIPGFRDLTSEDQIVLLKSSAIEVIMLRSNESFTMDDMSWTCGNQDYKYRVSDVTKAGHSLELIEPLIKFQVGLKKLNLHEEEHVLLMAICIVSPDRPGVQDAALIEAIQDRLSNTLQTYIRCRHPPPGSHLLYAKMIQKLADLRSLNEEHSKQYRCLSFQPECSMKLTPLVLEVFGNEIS
Sequence of human RAR-related Orphan Receptor beta (RORb), RORB (gene 6096) (Q92753 whole entry, looked up, the tested form may be a part): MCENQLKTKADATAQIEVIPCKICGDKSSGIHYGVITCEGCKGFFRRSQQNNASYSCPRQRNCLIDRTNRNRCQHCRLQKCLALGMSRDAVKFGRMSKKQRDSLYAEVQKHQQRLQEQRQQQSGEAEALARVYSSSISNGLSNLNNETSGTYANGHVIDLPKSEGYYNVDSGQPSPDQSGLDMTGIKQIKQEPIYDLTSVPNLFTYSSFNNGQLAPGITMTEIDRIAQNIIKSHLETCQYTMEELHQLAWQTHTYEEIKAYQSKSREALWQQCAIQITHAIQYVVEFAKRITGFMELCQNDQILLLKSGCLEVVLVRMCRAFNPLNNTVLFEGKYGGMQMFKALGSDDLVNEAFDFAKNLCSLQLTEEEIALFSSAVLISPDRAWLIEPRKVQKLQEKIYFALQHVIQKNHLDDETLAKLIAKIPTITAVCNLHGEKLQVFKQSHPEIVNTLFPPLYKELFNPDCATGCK
Sequence of E-selectin (Homo sapiens) (P16581 whole entry, looked up): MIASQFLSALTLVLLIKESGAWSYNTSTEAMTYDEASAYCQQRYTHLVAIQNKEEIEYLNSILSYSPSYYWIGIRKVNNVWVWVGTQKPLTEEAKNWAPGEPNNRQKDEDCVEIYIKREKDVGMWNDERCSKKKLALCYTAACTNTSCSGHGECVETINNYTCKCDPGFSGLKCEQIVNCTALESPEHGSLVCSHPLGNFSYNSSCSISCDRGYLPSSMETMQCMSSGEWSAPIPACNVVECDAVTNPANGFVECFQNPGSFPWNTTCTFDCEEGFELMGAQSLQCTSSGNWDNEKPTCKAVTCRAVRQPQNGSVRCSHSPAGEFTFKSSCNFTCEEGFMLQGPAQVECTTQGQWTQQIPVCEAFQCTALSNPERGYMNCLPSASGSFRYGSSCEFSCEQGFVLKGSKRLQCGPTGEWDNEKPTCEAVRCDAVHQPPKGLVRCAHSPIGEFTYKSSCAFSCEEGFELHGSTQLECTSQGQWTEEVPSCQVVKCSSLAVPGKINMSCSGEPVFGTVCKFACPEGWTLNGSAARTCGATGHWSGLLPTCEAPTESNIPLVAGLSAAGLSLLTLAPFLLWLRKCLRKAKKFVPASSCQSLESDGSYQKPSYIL

In the case of `c1ccc(N=NNc2ccccc2)cc1`, the call in [1], in assay [2] and in assay [3] was inactive.

Take `COc1cc(OC)nc(NC(=O)NS(=O)(=O)c2ncccc2C(=O)N(C)C)n1`: the compound was classed as inactive in assay [4], in [5], in assay [2], in assay [6], in assay [7] and in [8]. Moreover, the result in assay [9], in [10], in [11], in assay [12], in assay [13] and in assay [14] was inactive. Moreover, the outcome in assay [15], in assay [16], in assay [17], in assay [18] and in [19] was inactive.

The term AC50 denotes the concentration giving half of the maximal activity seen. As for `CC(C)(C)CC(C)(C)c1ccc(O)cc1`, the call in assay [5], in assay [2], in [20] and in assay [3] was inactive. In addition, the AC50 in assay [6] is 11.1 µM (active) and 4.81 µM (active) and 6.61 µM (active); in assay [7], 7.99 µM (active); in [8] it was 19.5 µM (active); in assay [9], 9.66 µM (active); in [10] it was 6.54 µM (active); in assay [11], 6.4 µM (active). Besides, the AC50 was 10.1 µM (active) in [12]; 12.4 µM (active) in assay [13]; 7.28 µM (active) in assay [14]; 33.7 µM (active) in assay [15]; 6.71 µM (active) in assay [16]; 11.4 µM (active) in assay [17]. Also, the results for the AC50 in [18] and in assay [19] were 9.01 µM (active) and 13.3 µM (active), respectively.

With `N#Cc1ccccn1`, in [4], the result was inactive.

As to `COc1ccccc1OC`, the call in assay [4], in assay [5], in [2], in assay [6] and in [3] was inactive.

`CCOP(=O)(CN(CCO)CCO)OCC`: the outcome in [1], in assay [6], in assay [20] and in [3] was inactive.

For the compound `CNC`, the result in assay [4] was inactive.

Turning to `C=C(C)C#N`, the outcome in [4] and in assay [2] was inactive.

With `COc1ccc(OC)c(C=O)c1`, the compound was called inactive in assay [4], in assay [5], in assay [6], in assay [20] and in assay [3].

Consider `O=CC=O`, for which the call in assay [4], in assay [5] and in assay [2] was inactive.

Regarding `ClCCBr`, the compound was classed as inactive in assay [4], in assay [5] and in assay [2].

As for `CC(C)c1ccc(CO)cc1`, the outcome in assay [4], in assay [20], in assay [7], in assay [8], in assay [10] and in assay [11] was inactive. The outcome in assay [12], in assay [13], in assay [3], in assay [14], in assay [15] and in assay [16] was inactive. Further, the result in assay [18] and in [19] was inactive.

With `CC(C)OC(=O)Nc1ccccc1`, the call in assay [1] and in [20] was inactive.

Turning to `O=C(CCl)CCl`, the result in assay [4], in assay [2], in assay [6], in [20] and in assay [3] was inactive. Further, in [5], the AC50 is 60.1 µM (active).

For `COS(=O)(=O)c1ccc(C)cc1`, the compound was called inactive in assay [4], in assay [5], in [2] and in [3].

Consider `Cc1cc(=O)[nH]o1`, for which the call in assay [4] and in [6] was inactive.

`Cl/C=C\C[N+]12CN3CN(CN(C3)C1)C2`: the compound was called inactive in [4] and in assay [2].

Turning to `C[C@@H](Oc1ccc(Cl)cc1Cl)C(=O)O`, the outcome in [1], in [20] and in assay [3] was inactive.

In the case of `CC(C#N)CCC#N` (stereo not given), the call in assay [1] and in assay [20] was inactive.

As for `O=C1CCCN1`, the compound was classed as inactive in [5] and in [2].

For `NC(=O)O`, the compound was called inactive in assay [4], in [5], in assay [2], in assay [6], in [7] and in assay [8]. In addition, the result in assay [10], in [11], in assay [12], in assay [13], in [3] and in assay [14] was inactive. The outcome in assay [15], in assay [16], in assay [18] and in assay [19] was inactive.
